The values that follow come from PubChem BioAssay (NCI).

Compounds without any hit were thinned out: in the full panel of roughly 83,000, 20% have a hit.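 How to read the values: 0–100, growth inhibition (40 = 60% inhibited); 0, no net growth; -100 to 0, cell death (-40 = 40% of starting cells died; -100 = all dead).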 Activity calls are given as the source filed them.

The test concerns NCI/ADR-RES ovarian. Put plainly: NCI-60 one-dose screen, 48 h (100 = growth as untreated, 0 = no growth, -100 = all killed). Particulars: 10 µM unless noted. The procedure: Growth inhibition of the NCI/ADR-RES human […] tumor cell line is measured as a screen for anti-cancer activity. Cells are grown in 96 well plates and exposed to the test compound for 48 hours. Compounds are tested at a single concentration, which is 10^-5 M for most compounds. The reported endpoint is percent growth (GI% or GIPRCNT), where numbers from 0 - 100% represent growth inhibition, and numbers from -100% - 0 represent cell death. For example, a value of 40 represents 60% growth inhibition. A value of 0 means no net growth occurred over the course of the experiment. A value of -40 indicates 40% of cells at the beginning of the experiment died by the end of the experiment. A value of -100 means all cells are dead at the end of the experiment.
NCI-60 Human Tumor Cell Lines Screen was performed using the standard one-dose NCI protocol, which is described in more detail at https://dtp.cancer.gov/discovery_development/nci-60/default.htm.
Compounds with GIPRCNT values below 10 were considered active. Activity score was based on GIPRCNT using the following formula: […]
Score is 0 for GIPRCNT values of 100 or above, 50 for GIPRCNT values of 0, and 100 for GIPRCNT values of -100.
Consider `COc1ccc(C2OCC(C)(C)CO2)cc1OC`, for which the growth was 108% (inactive).
For the molecule `CCCCc1ccc(C(O)(CCN2CC3CCC(CC3)C2)c2ccccc2)cc1` (stereo not given), the growth is 98.3% (inactive).
On to `COc1ccc(-c2nc3sc(C)cn3c2/C=C/C(=O)c2cc(OC)c(OC)c(OC)c2)cc1`, for which the growth is 21.8% (inactive).
For `Cc1nc2nc(C(F)(F)F)[nH]c2nc1C` the value was 107% (inactive); for `O=C1/C(=C/c2ccc(Oc3ccccc3)cc2)N=C(c2ccccc2)N1CCc1cccs1`, 83.9% (inactive); for `COc1cc2cc(Oc3ccc(NC(=O)Nc4cccc(C(F)(F)F)c4)cc3)c(C)nc2cc1OCCN1CCCCC1`, 20.1% (inactive).
Under `O=C(CCc1nnc2sc(-c3ccccc3)nn12)c1nc2ccccc2[nH]1` stands 92.5% (inactive); under `Cc1ccc(C2SCC(=O)N2NC(=O)c2[nH]c3ccc(F)cc3c2-c2ccccc2)cc1` (stereo not given), 92% (inactive).
Under `O=C(CCCCCCC(=O)Nc1ccc2c(c1)/C(=C/c1ccc[nH]1)C(=O)N2)NO` stands 35.7% (inactive); under `CC(C)N1CCN(c2ccc(OC[C@H]3CO[C@](Cn4cncn4)(c4ccc(Cl)cc4Cl)O3)cc2)CC1`, 88.1% (inactive); under `CC(=O)Nc1ccc(S(=O)(=O)N/N=C\c2ccc(Cl)c(Cl)c2)cc1`, 103% (inactive).
Consider `COc1ccc(-n2ncc3c2ccc2cc(S(=O)(=O)c4ccccc4)c(=O)n(C)c23)cc1`, for which the growth is 77.3% (inactive).
Under `CCOC(=O)c1[nH]c2cc(Cl)ccc2c1[C@@H](C(=O)NC(C)(C)C)N(CC)C(=O)CCCCC#Cc1cccc2c1CN(C1CCC(=O)NC1=O)C2=O` (stereo not given in full) stands 16.8% (inactive); under `COc1cc(C(=O)N(C(C)C)C2CCCCC2)cc(OC)c1OC`, 96.1% (inactive); under `O=C1CC2c3cc(-c4cc5ccccc5o4)ccc3CCN2C(=O)N1c1ccccc1` (stereo not given), 81.4% (inactive).
With `Cc1cccc2c(=O)c3c(sc12)c(NCCCN)nc1ccccc13`, the growth was 24% (inactive).
On to `COc1ccc(Cn2c(Br)c3c(c2-c2cc(OC)c(OC)c(OC)c2)CCc2sc(N)nc2-3)cc1`, for which the growth was 3.87% (active).
Take `COc1ncc(F)c(OC)n1`: the growth was 105% (inactive).
Regarding `Nc1nc(-c2ccnc(Cl)c2)nn1-c1nc2ccccc2s1`, the growth is 104% (inactive).
For `O=C1CN2CCC1C/C2=C\c1ccnc2c(Cl)cccc12` (stereo not given) the value was 101% (inactive); for `O=C(O)CCN1CCN(c2cccc(Cl)c2)CC1`, 112% (inactive).
For `CN(C)c1ccc(/C=C(\C#N)c2cc3ccccc3n2C)cc1` the value was 7.61% (active); for `C1CCC([PH+](C2CCCCC2)C2CCCCC2[PH+](C2CCCCC2)C2CCCCC2)CC1.O=C(C1[CH-]CCCC1)C1CCCC[N-]1.[Au]` (stereo not given), 17.2% (inactive).
On to `Cc1nc2ccc(Cl)cc2n1C`, for which the growth is 112% (inactive).
For the molecule `CCN(C(=O)c1ccc2c3c(cccc13)C=C2)c1ccccc1`, the growth was 93.2% (inactive).
In the case of `Cn1c2c(cc(S(=O)(=O)c3ccccc3)c1=O)CCc1c-2cnn1-c1ccccc1Cl`, the growth was 113% (inactive).
As to `O=c1oc2ccccc2cc1-c1csc(N/N=C/c2cc3ccccc3nc2Cl)n1`, the growth is 99.7% (inactive).
Under `O=S(=O)(OCCO)c1ccccc1` stands 102% (inactive); under `Cn1c2ccccc2c2nn(C(=O)c3ccccc3)c(=O)nc21`, 110% (inactive).
For `O=S(=O)(/N=C1C=C/C(=N\S(=O)(=O)c2ccccc2)c2ccccc2\1)c1ccccc1` the value was 102% (inactive); for `O=C(Nc1ccccc1O)c1ccc(NS(=O)(=O)c2cccc3cccnc23)cc1`, 29.2% (inactive); for `Cc1ccc(S(=O)(=O)N2CCc3ccc(O)c4c3C2Cc2ccc3c(c2-4)OCO3)cc1` (stereo not given), 9.54% (active).
Under `CCN1CCN(c2ccc(Nc3ncc4ccc5ncn(C(C)C)c5c4n3)nc2)CC1` stands 2.06% (active); under `COc1ccc(/C=C2\CN(Cc3cn(CCCNc4ccnc5cc(Cl)ccc45)nn3)C/C(=C\c3ccc(OC)c(OC)c3)C2=O)cc1OC`, 94.4% (inactive).
Turning to `COc1cc(-c2nc(SC(C)C)nc(Nc3ccccc3C)c2C#N)cc(OC)c1OC`, the growth was 109% (inactive).
Under `COc1ccc(C2CC(c3cc(OC)c(OC)c(OC)c3)=NN2c2ccc(S(N)(=O)=O)cc2)cc1` (stereo not given) stands 55.4% (inactive); under `Cc1oc2c(c1C(=O)N1CC[C@@H](N)C1)C(=O)c1c(c(O)c3ccccc3c1O)C2=O`, 8.79% (active).
For `COc1ccc(-c2nc3sccn3c2/C=C/C(=O)c2cc(OC)c(OC)c(OC)c2)cc1OC` the value was -9.5% (active).
For `C=C[C@H]1C[C@@H]2C[C@@H]3[C@H]4C/C=C\C(=O)NCCCC5NC(=O)C(=C(O)/C=C/[C@@H]4CC(=O)[C@H]3[C@@H]2[C@H]1C)C5=O` (stereo not given in full) the value was -73.4% (active); for `COc1ccc(-c2nc3sc(C)nn3c2-c2nc3cc(C)c(C)cc3[nH]2)cc1`, 86.6% (inactive).
